Measurements taken from PubChem BioAssay (NCATS).
“And” between values parts separate entries of the source, which are not always exact repeats. Equal values may be shown once. Results filed as inconclusive are left out. The source made the active and inactive calls. Unless noted, the call rests on the fitted dose curve; in most records, active means well fitted curve in the direction sought with a large enough effect; inconclusive means small, poorly fitted or top-dose-only effect, or another doubt; inactive means no such curve, though single readings can be large; an effect the other way counts as inactive or inconclusive.

Columns and labels:
[1] = Quantitative high throughput screen for delayed death inhibitors of the malarial parasite plastid, 48 hour incubation (AID 488752); further: nearly all actives have a fitted effect of over 65% in size; further: potency means the concentration at half of the fitted maximal effect
Method in brief: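 Erythrocytes infected with P. falciparum carrying an integrated firefly luciferase reporter (2% hematocrit, 0.1% parasitemia final) were exposed to compounds in RPMI 1640/0.5% Albumax for 48 h at 37 C, 5% CO2. Growth inhibition was scored as reduced luminescence.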

[2] = molecular target: Thioredoxin reductase 1, cytoplasmic (Rattus norvegicus) (UniProt O89049); assay: qHTS Assay for Substrates of Mammalian Selenoprotein Thioredoxin Reductase 1 (TrxR1) (AID 488772);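 further: NADPH fluorescence in the first read after selenite addition and not the 8 min delta; series mostly up to about 57 µM; 0% is about no effect; a drop in NADPH fluorescence below the no-compound background marks a TrxR1 substrate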
Method in brief: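 Quantitative HTS in Tris-HCl buffer at pH 7.5 with EDTA and Tween-20, using rat TrxR1, 400 uM NADPH and 400 uM selenite (final). A fall in initial NADPH fluorescence relative to background marked substrate behaviour.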

[3] = molecular target: M-phase phosphoprotein 8 (Homo sapiens) (UniProt Q99549); assay: qHTS Validation Assay for Inhibitors for MPP8 Chromodomain Interactions with Methylated Histone Tails (AID 488949); further: nearly all actives have a fitted effect of over 55% in size; further: potency means the concentration at half of the fitted maximal effect
Method in brief: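 Disruption of the preformed MPP8–trimethyl-H3K9 peptide complex (both 50 nM, 30 min, RT) is measured after 30 min compound exposure, using AlphaScreen proximity beads; aurintricarboxylic acid titration serves as plate control.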

[4] = molecular target: Chromobox protein homolog 1 (Homo sapiens) (UniProt P83916); assay: qHTS Validation Assay for Inhibitors of HP1-beta Chromodomain Interactions with Methylated Histone Tails (AID 488953);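 further: loss of AlphaScreen luminescence from HP1-beta binding biotinylated H3K9me3 peptide; series mostly up to about 110 µM; on the % scale 0 is the no-effect control and ±100 the full control effect; nearly all actives have a fitted effect of over 50% in size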
Method in brief: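 HP1-beta (50 nM) was preincubated 30 min at room temperature with biotinylated H3(1-18)K9me3 peptide (50 nM) in PBS pH 7.4, 0.01% Tween-20, then with compounds 30 min. AlphaScreen signal was read after streptavidin donor/nickel chelate acceptor beads (10 ug/mL final).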

[5] = molecular target: Methanococcus maripaludis chaperonin (MmCpn) (UniProt Q6LX38); assay: High-Throughput Screening for Modulators of Cytosolic Chaperonin Activity: MmCpn Primary Screen (AID 488978);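 further: 50 nM MmCpn enzyme hydrolysing 30 µM ATP at 37 °C; 0% is about no effect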
Method in brief: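 Measures ATPase turnover of the M. maripaludis chaperonin (50 nM final) against 30 uM ATP over 10 min at 37C, with compound added 5 min beforehand at room temperature. ADP is quantified by HTRF immunodetection.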

[6] = molecular target: D(1A) dopamine receptor (Homo sapiens) (UniProt P21728); assay: HTS Assay for Allosteric Agonists of the Human D1 Dopamine Receptor: Primary Screen for Agonists (AID 488981); further: potency means the concentration at half of the fitted maximal effect; on activation: 0% is about no effect
Method in brief: (§1)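 Tetracycline-induced HEK293 T-REx cells force-coupled to calcium signalling were incubated overnight at 30 C and dye-loaded at room temperature. Calcium flux over 180 s after compound addition flagged agonists; a further 180 s read after EC20 dopamine flagged potentiators.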

[7] = molecular target: D(1A) dopamine receptor (Homo sapiens) (UniProt P21728); assay: HTS Assay for Allosteric Agonists of the Human D1 Dopamine Receptor: Primary Screen for Potentiators (AID 488982); further: 0% is about no effect
Method in brief: as §1

[8] = molecular target: D(1A) dopamine receptor (Homo sapiens) (UniProt P21728); assay: HTS Assay for Allosteric Agonists of the Human D1 Dopamine Receptor: Primary Screen for Antagonists (AID 488983);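 further: calcium flux response to an EC80 dopamine challenge measured with no-wash dye; nearly all actives have a fitted effect of over 65% in size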; further: potency means the concentration at half of the fitted maximal effect
Method in brief: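 Tetracycline-induced HEK293 T-REx cells expressing force-coupled D1 were plated overnight at 30 C, dye-loaded for calcium, and read kinetically. Compounds were pinned in, then an EC80 dopamine challenge followed after 180 s to reveal antagonism.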

[9] = qHTS for Inhibitors of Cell Surface uPA Generation: Validation Assay (AID 493164);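 further: RAW 264.7 macrophage cells exposed to compound for 18 h; 0% is about no effect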
Method in brief: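 RAW 264.7, 4000 cells/well, o/n plating; cpd 7-pt 1:5 dilution 2.45 nM–38.3 uM final; 18 h, 37 C/5% CO2; ATP-Lite, 5 s luminescence exposure.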

[10] = molecular target: Flap endonuclease 1 (Homo sapiens) (UniProt P39748); assay: qHTS Validation Assay for the Inhibitors of Human Flap endonuclease 1 (FEN1) (AID 488816); further: potency means the concentration at half of the fitted maximal effect
Method in brief: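 FEN1, dispensed as a 10 nM reagent, was preincubated with pin-transferred compounds for 15 min at room temperature before substrate was added (50 nM final). Plates were read at 0 and 15 min, and a four-parameter Hill equation was fitted to the concentration-response data.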

[11] = molecular target: ATP-dependent 6-phosphofructokinase (Trypanosoma brucei brucei) (UniProt O15648); assay: qHTS Assay to Find Inhibitors of T. brucei phosphofructokinase: hit validation (AID 492961);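 further: luminescence reports ADP formed as PFK phosphorylates fructose-6-phosphate with ATP; series mostly up to about 51 µM; on the % scale 0 is the no-effect control and ±100 the full control effect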
Method in brief: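 PFK 1.25 nM, F6P 0.5 mM, ATP 0.1 mM, MgCl2 5 mM, 0.1 M TEA pH 8.0, Tween20 0.01%, BSA 0.1%; 45 min RT. ADP-Glo two-step detection, luminescence. qHTS titration; curve fitting with curve-class categorization.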

[12] = Validation screen for small molecules that induce genotoxicity in human embryonic kidney (HEK293T) cells expressing luciferase-tagged ELG1 (AID 493106); further: 0% is about no effect
Method in brief: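 HEK293T cells expressing luciferase-tagged ELG1 were exposed to compound or DMSO vehicle for 16 hr at 37 °C, 5% CO2. Genotoxic stress raises ELG1 levels, so increased luciferase signal after ONE-Glo addition and 30 min at room temperature marks hits.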

[13] = molecular target: Thyrotropin-releasing hormone receptor (Homo sapiens) (UniProt P34981); assay: qHTS for Small Molecule Agonists and Allosteric Enhancers of Human TRH Receptor: Validation Screen for Agonists (AID 493127;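 active means calcium activation more than 3 SD above the typical response in the agonist read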;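 further: intracellular calcium rise by fluo-8 fluorescence before TRH EC20 addition; 0% is about no effect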); conditions: TRH receptor agonist cell assay; at 2 µM; stronger effect = higher value
Method in brief: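 TRHR-expressing cells were plated overnight in serum-containing medium, then loaded with fluo-8 calcium dye at room temperature for 30 min–1.5 h. After a 10 s baseline, compound was pin-transferred and calcium fluorescence (ex 480/em 530) read kinetically for agonist response.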

[14] = Nrf2 qHTS screen for inhibitors: Validation (AID 493153; active means well fitted inhibition curve with a large enough effect in the main read-out, with a control signal flat, not every such curve was filed as active); conditions: Potency: luciferase luminescence; viability change: measured here: cytotoxicity max response
Method in brief: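 A549 cells carrying an ARE-driven firefly luciferase reporter, in 5% FBS OPTI-MEM, were treated with compounds in concentration-response for 18-24 h at 37°C. Viability was read by CellTiter-Fluor fluorescence, then Nrf2 activity by luciferase luminescence.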

[15] = Validation screen for small molecules that induce DNA re-replication in SW480 colon adenocarcinoma cells (AID 504364); further: 0% is about no effect
Method in brief: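 SW480 cells seeded at 250 per well were exposed to compound or DMSO for 48 hr at 37 C, 5% CO2, then stained with Hoechst for 40 min. DNA content per nucleus was imaged (405 nm ex, 500-530 nm em).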

[16] = molecular target: Transient receptor potential cation channel subfamily V member 1 (Homo sapiens) (UniProt Q8NER1); assay: HTS Assay for Compounds that Act as Enhancers of the Vanilloid Receptor 1 (AID 488979); further: 0% is about no effect
Method in brief: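 TRPV1-expressing cells loaded with Fluo-8 calcium dye; compounds added and calcium influx read kinetically for 3 min (agonist phase), then capsaicin at EC20 added and read 2 min more for enhancement. Fluorescence ex 480/em 520 nm.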

[17] = molecular target: Thyrotropin receptor (Homo sapiens) (UniProt P16473); assay: qHTS Assay for Antagonists of the Thyroid Stimulating Hormone Receptor (AID 488980); further: series mostly up to about 58 µM; 0% is about no effect
Method in brief: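 Cells expressing human TSHR (HEK293) are dispensed in HBSS/HEPES containing 70 uM RO 20-1724, compound is added, then TSH at EC80 (4 nM final). Antibody in lysis buffer follows, 30 minutes at room temperature before HTRF detection.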

[18] = molecular target: ATPase family AAA domain-containing protein 5 (Homo sapiens) (UniProt Q96QE3); assay: Validation screen for small molecules that inhibit ELG1-dependent DNA repair in human embryonic kidney (HEK293T) cells expressing luciferase-tagged ELG1 (AID 493107);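 further: cells co-treated with the DNA-damaging agent 5-fluorouridine alongside compound; series mostly up to about 46 µM; on the % scale 0 is the no-effect control and ±100 the full control effect; inhibitors lower the ELG1-luciferase luminescence signal; nearly all actives have a fitted effect of over 70% in size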
Method in brief: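 HEK293T cells expressing luciferase-tagged ELG1 were co-treated with 5-fluorouridine and compound or DMSO for 16 hr at 37 °C, 5% CO2. Luciferase activity was then read with ONE-Glo after 30 min at room temperature; suppressed signal indicates blocked ELG1 function.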

Sequence of Methanococcus maripaludis chaperonin (MmCpn) (Q6LX38 1-543): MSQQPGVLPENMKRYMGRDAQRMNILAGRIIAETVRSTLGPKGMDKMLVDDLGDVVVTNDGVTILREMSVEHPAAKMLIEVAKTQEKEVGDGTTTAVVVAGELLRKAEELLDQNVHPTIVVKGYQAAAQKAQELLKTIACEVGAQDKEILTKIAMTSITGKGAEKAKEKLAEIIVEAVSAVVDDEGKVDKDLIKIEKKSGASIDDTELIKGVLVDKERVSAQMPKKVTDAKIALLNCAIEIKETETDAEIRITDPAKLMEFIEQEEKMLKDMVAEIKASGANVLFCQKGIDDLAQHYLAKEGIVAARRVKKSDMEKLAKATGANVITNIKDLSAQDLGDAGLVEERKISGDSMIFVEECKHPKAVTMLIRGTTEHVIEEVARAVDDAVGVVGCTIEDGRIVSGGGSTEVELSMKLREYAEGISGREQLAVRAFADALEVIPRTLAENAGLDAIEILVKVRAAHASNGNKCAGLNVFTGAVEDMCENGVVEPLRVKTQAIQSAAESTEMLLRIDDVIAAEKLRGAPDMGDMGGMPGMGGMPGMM
Sequence of Thyrotropin-releasing hormone receptor (Homo sapiens) (P34981 whole entry, looked up): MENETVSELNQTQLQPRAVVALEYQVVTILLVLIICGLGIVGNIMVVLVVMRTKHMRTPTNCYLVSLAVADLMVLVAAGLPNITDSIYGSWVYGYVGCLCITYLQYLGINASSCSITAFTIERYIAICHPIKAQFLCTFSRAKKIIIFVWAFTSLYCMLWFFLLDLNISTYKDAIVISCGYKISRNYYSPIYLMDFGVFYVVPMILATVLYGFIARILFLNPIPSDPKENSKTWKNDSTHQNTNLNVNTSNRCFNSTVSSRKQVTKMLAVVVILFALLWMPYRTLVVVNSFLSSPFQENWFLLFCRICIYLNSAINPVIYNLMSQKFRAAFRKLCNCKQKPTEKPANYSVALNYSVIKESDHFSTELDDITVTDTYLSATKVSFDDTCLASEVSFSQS
Sequence of M-phase phosphoprotein 8 (Homo sapiens) (Q99549 whole entry, looked up): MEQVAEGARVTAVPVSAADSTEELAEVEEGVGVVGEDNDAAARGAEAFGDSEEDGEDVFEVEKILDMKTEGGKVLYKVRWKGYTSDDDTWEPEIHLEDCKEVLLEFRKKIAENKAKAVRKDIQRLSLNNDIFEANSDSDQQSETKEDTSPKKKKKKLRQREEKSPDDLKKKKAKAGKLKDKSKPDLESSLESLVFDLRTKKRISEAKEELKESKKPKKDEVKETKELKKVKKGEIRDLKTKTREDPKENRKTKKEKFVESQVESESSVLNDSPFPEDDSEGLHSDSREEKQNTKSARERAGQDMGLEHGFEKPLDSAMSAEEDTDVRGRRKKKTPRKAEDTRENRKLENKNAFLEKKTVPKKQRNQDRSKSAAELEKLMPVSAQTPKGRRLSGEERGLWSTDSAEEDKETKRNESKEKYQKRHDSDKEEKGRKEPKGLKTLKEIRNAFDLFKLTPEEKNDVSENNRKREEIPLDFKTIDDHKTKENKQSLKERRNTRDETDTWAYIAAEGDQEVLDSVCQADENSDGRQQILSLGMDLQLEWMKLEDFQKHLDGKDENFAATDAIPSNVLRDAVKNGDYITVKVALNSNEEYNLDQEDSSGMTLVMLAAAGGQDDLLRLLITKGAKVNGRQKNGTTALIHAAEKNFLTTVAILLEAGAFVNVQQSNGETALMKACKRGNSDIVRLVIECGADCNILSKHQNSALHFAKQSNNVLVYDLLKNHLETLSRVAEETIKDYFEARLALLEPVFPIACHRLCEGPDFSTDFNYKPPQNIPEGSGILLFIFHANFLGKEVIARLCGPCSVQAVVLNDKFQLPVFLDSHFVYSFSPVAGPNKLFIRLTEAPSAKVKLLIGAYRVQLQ
Sequence of ATPase family AAA domain-containing protein 5 (Homo sapiens) (Q96QE3 whole entry, looked up, the tested form may be a part): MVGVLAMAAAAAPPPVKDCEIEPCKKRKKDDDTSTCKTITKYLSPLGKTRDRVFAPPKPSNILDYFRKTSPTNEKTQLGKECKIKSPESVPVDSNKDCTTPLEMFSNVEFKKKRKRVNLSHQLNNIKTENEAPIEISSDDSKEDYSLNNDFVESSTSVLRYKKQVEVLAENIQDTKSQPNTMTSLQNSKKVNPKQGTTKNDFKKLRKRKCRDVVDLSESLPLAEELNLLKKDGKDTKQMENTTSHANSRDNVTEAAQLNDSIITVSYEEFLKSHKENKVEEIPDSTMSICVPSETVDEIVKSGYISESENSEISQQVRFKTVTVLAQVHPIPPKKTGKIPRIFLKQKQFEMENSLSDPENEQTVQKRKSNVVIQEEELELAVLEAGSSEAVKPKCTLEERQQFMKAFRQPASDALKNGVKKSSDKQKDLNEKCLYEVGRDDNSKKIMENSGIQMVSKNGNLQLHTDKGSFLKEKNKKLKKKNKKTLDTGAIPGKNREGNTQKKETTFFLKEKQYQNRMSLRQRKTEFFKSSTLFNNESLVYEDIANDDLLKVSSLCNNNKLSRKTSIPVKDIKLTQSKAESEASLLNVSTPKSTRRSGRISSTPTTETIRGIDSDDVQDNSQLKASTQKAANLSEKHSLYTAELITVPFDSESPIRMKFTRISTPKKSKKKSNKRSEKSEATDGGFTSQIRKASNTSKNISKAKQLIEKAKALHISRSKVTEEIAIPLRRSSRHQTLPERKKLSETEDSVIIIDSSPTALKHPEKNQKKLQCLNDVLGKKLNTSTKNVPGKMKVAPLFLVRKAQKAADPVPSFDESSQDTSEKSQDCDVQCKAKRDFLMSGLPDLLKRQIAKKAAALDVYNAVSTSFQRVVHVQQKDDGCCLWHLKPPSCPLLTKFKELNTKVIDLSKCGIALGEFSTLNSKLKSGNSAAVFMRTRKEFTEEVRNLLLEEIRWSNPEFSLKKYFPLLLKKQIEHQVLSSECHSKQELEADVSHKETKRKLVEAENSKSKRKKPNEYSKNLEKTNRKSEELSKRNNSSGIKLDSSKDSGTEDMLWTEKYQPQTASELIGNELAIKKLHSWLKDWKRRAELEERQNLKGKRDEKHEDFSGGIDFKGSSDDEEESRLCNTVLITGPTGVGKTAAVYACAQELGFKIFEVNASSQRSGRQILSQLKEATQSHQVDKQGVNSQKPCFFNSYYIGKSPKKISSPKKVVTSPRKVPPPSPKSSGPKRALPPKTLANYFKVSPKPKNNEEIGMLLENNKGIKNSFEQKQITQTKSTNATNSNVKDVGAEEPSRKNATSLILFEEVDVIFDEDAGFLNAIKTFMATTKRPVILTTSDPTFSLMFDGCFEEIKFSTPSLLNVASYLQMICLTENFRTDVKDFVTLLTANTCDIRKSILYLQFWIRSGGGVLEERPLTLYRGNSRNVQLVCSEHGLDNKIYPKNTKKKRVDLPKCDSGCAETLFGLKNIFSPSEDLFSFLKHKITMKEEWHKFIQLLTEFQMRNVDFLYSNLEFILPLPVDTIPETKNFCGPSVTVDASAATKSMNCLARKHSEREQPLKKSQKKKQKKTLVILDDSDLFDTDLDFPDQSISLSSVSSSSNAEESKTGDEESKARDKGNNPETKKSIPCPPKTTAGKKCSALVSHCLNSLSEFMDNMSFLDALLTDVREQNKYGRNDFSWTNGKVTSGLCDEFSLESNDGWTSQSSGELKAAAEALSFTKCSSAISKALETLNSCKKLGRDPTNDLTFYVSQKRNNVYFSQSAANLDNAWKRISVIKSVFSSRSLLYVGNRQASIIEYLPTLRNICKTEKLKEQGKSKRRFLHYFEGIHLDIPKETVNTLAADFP
Sequence of Chromobox protein homolog 1 (Homo sapiens) (P83916 whole entry, looked up): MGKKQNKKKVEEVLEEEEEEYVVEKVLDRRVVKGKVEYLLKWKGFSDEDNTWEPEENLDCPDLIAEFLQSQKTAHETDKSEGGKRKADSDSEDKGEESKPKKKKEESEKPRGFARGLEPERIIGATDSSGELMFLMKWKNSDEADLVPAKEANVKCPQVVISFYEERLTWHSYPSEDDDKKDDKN
Sequence of Flap endonuclease 1 (Homo sapiens) (P39748 whole entry, looked up): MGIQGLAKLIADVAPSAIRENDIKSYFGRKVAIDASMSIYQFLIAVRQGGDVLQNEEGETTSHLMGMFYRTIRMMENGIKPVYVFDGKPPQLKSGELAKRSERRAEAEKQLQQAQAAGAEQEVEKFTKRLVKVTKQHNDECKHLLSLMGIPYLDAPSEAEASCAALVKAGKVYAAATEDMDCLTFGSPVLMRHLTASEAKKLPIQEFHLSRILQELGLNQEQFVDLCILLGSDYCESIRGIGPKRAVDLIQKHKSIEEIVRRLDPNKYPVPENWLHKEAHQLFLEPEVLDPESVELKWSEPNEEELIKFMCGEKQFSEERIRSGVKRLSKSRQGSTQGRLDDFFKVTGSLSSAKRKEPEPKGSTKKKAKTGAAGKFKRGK
Sequence of Transient receptor potential cation channel subfamily V member 1 (Homo sapiens) (Q8NER1 whole entry, looked up): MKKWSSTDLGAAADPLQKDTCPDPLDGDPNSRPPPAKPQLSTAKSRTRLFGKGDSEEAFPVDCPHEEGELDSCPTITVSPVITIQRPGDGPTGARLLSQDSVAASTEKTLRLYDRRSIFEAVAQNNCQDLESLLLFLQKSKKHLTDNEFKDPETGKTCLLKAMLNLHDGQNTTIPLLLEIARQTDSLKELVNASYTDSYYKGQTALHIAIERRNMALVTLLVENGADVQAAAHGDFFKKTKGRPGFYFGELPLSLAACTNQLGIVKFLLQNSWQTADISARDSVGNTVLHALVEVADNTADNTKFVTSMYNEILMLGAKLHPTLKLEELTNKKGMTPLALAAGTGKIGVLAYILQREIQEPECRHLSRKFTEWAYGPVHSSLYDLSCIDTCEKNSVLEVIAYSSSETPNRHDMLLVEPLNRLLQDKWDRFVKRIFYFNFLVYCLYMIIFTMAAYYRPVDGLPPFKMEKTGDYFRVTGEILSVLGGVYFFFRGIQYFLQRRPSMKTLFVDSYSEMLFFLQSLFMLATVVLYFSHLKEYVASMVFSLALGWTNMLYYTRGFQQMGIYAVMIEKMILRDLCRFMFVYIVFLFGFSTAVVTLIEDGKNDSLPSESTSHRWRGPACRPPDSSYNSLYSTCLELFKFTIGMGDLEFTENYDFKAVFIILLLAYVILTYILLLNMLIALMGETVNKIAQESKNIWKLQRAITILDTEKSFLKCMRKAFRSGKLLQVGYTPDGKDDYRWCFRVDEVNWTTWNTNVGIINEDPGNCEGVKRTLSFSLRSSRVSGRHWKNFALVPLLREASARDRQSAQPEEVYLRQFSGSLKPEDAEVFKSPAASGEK

CC[C@H]1CN2CCc3cc(OC)c(OC)cc3[C@@H]2C[C@@H]1C[C@H]1NCCc2cc(OC)c(OC)cc21
inactive: outcome [2] | Potency [3] | Potency [4] | Potency [5] | Potency [6] | outcome [7] | Potency [8] | outcome [9]
active: Potency [1] 0.117 µM

CC(C(O)c1ccc(O)cc1)N1CCC(Cc2ccccc2)CC1 (centres undefined)
-19.8%: viability change [14]
inactive: outcome [2] | Potency [10] | Potency [3] | Potency [4] | Potency [5] | outcome [7] | Potency [11] | Potency [12] | activation [13] 5.75% | Potency [14] | outcome [9] | outcome [15]
active: Potency [1] 4.65 µM | Potency [6] 11.2 µM

C[C@H]1O[C@@H](n2cc(F)c(=O)[nH]c2=O)[C@H](O)[C@@H]1O
inactive: Potency [1] | Potency [3] | outcome [16] | outcome [17] | Potency [11] | activation [13] 0.688% | outcome [15]

CC1=C(CC(=O)O)c2cc(F)ccc2/C1=C\c1ccc(S(C)=O)cc1 (centres undefined)
inactive: Potency [1] | outcome [2] | Potency [10] | Potency [3] | Potency [5] | outcome [17] | Potency [6] | outcome [7] | Potency [8] | Potency [11] | Potency [12] | outcome [18] | Potency [14] | outcome [9] | outcome [15]
-1.89%: viability change [14]

CC(=O)OCC(=O)[C@@]1(O)CC[C@H]2[C@@H]3CCC4=CC(=O)CC[C@]4(C)[C@H]3C(=O)C[C@@]21C
inactive: Potency [1] | outcome [2] | Potency [10] | Potency [3] | Potency [4] | Potency [5] | outcome [16] | Potency [6] | outcome [7] | Potency [8] | Potency [12] | outcome [18] | activation [13] 1.06% | Potency [14] | outcome [9] | outcome [15]
3.82%: viability change [14]

N=c1c[n+](N2CCOCC2)[n-]o1
inactive: Potency [1] | outcome [2] | Potency [10] | Potency [3] | Potency [4] | Potency [5] | outcome [16] | outcome [17] | Potency [6] | outcome [7] | Potency [8] | Potency [12] | activation [13] 0.5% | Potency [14] | outcome [9] | outcome [15]
0.362%: viability change [14]

NC1CCN(c2cccc(Cl)n2)CC1
-3.84%: viability change [14]
inactive: Potency [1] | outcome [2] | Potency [10] | Potency [3] | Potency [4] | Potency [5] | outcome [16] | Potency [6] | outcome [7] | Potency [8] | Potency [12] | outcome [18] | activation [13] 1.06% | Potency [14] | outcome [9] | outcome [15]

CC(C)(C)c1onc(OCP(=O)(O)O)c1CC(N)C(=O)O (centres undefined)
inactive: Potency [1] | outcome [2] | Potency [10] | Potency [3] | Potency [4] | Potency [5] | outcome [16] | outcome [17] | Potency [6] | outcome [7] | Potency [8] | Potency [12] | outcome [18] | activation [13] 1% | Potency [14] | outcome [9] | outcome [15]
4.09% and -1.93%: viability change [14]

CC(C)(C(=O)O)c1ccc(C(O)CCCN2CCC(C(O)(c3ccccc3)c3ccccc3)CC2)cc1 (centres undefined)
5.93%: viability change [14]
inactive: Potency [1] | outcome [2] | Potency [10] | Potency [3] | Potency [4] | Potency [5] | outcome [16] | outcome [17] | Potency [6] | outcome [7] | Potency [8] | Potency [12] | outcome [18] | activation [13] -0.125% | Potency [14] | outcome [9] | outcome [15]

Cc1cc(N)c2ccccc2[n+]1CCCCCCCCCC[n+]1c(C)cc(N)c2ccccc21
active: Potency [1] 0.37 µM | Potency [10] 21.2 µM | Potency [3] 50.1 µM
inactive: outcome [2] | Potency [5] | outcome [16] | outcome [17] | Potency [6] | outcome [7] | Potency [11] | Potency [12] | activation [13] 0.812% | outcome [9] | outcome [15]

C[C@](N)(Cc1ccc(O)cc1)C(=O)O
3.53%: viability change [14]
inactive: Potency [1] | outcome [2] | Potency [10] | Potency [3] | Potency [4] | Potency [5] | outcome [16] | outcome [17] | Potency [6] | outcome [7] | Potency [8] | Potency [11] | Potency [12] | outcome [18] | Potency [14] | outcome [9] | outcome [15]

CN(C)CCOC(C)(c1ccccc1)c1ccccn1 (centres undefined)
-4.35%: viability change [14]
inactive: Potency [1] | outcome [2] | Potency [10] | Potency [3] | Potency [4] | Potency [5] | outcome [16] | outcome [17] | Potency [6] | outcome [7] | Potency [8] | Potency [12] | outcome [18] | Potency [14] | outcome [9] | outcome [15]

CNCCCC1c2ccccc2C=Cc2ccccc21
inactive: outcome [2] | Potency [3] | Potency [4] | outcome [17] | Potency [6] | outcome [7] | Potency [11] | Potency [12] | outcome [18] | activation [13] 7.31% | Potency [14] | outcome [9] | outcome [15]
active: Potency [1] 14.7 µM | Potency [8] 11.2 µM
4.24%: viability change [14]
